Consider seven targets from the supplement of paper PMC10849652.

About 7,900 targets were measured; listed, in parts, are those with a hit and a random draw of the rest. About 0.6% of all pairs of compound and target were hits. Unmarked numbers belong to inactive results.

Common to all, as to test: log2 fold change, soluble protein after heating vs DMSO (PISA); higher = thermal stabilisation; K562 cells, 10 uM, 30 min; active = over 0.2 and 3.5 SD of the protein, either way, in both replicates (recomputed)
Compound in assay [1]: CC[C@@H]1C(=O)N(C)c2cnc(Nc3ccc(C(=O)NC4CCN(C)CC4)cc3OC)nc2N1C1CCCC1
In a few lines: (§1)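 Quantification of soluble protein used TMTpro 16plex LC-MS/MS, with channel sums equalised. Samples were the supernatant after 21,000xg for 90 min of pooled aliquots from K562 cells (2×10^6 cells/mL) treated with 10 μM compound for 30 min, heated for 3 min over 48°C-58°C, and extracted in PBS with 0.5% NP-40 at 4°C. Values, from duplicates, describe thermal stability against control samples on a log2 fold-change scale.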

Compound in another assay: CC[C@@H]1C(=O)N(C)c2cnc(Nc3ccc(C(=O)N[C@H]4CC[C@H](N5CCN(CC6CC6)CC5)CC4)cc3OC)nc2N1C(C)C [volasertib]
The method, boiled down: as §1

Compound in assay [2]: CC[C@H](C)N1C=C(C2=C(C=C(C=C21)C3=CN=C(C=C3)N4CCNCC4)C(=O)NCC5=C(C=C(NC5=O)C)C)C
In a few lines:
as §1

Compound in a further assay: CC[C@H](C)[C@@H](C(=O)N[C@@H]([C@@H](C)O)C(=O)N[C@@H](CC(C)C)C(=O)[C@]1(CO1)C)NC(=O)[C@H]([C@@H](C)CC)N(C)C(=O)C [epoxomicin]
The method, boiled down: as §1

Compound in assay [3]: CCn1c(C(=O)N(C2CC2)C2CC2)cc2c3c(ncn3C)c(Nc3cc(C)n(C)n3)nc21
The method, boiled down: as §1

Compound in assay [4]: CCn1cc(-c2ccnc3[nH]c(-c4cccc(CN(C)C)c4)cc23)c(-c2ccc(NC(=O)N(C)C)cc2)n1
In a few lines:
as §1

Compound in assay [5]: CN(C)CC(=O)Nc1ccc2[nH]c(=O)c3ccccc3c2c1
In a few lines:
as §1

Compound in the next assay: CN(CCOC1=CC=C(C=C1)C[C@H]2C(=O)NC(=O)S2)C3=CC=CC=N3 (racemic) [rosiglitazone]
The method, boiled down: as §1

Compound in assay [6]: CN1C2=C(C3=C1C(=O)N(N=C3)CC4=CC(=CC=C4)N)SC(=C2)S(=O)C
In a few lines:
as §1

Compound in assay [7]: CN1CCC(CNc2ccc3ncc(-c4cccc(OC(F)(F)F)c4)n3n2)CC1
The method, boiled down:
as §1

Compound in a further assay: CN1CCN(CCOc2cc(OC3CCOCC3)c3c(Nc4c(Cl)ccc5c4OCO5)ncnc3c2)CC1 [saracatinib]
In a few lines: as §1

Compound in the next assay: CN1CCN(c2nc(C3=C(c4c[nH]c5ccccc45)C(=O)NC3=O)c3ccccc3n2)CC1 [sotrastaurin]
The method, boiled down:
as §1

Compound in the next assay: CN1CC[C@H](c2c(O)cc(O)c3c(=O)cc(-c4ccccc4Cl)oc23)[C@H](O)C1 [alvocidib]
The method, boiled down:
as §1

Compound in the next assay: CN1CCc2c(c3ccccc3n2Cc2ccc(C(=O)NO)cc2)C1 [Tubastatin A]
In a few lines:
as §1

Compound in assay [8]: CNC(=O)C1=CC=CC=C1NC2=NC(=NC=C2Cl)NC3=C(C=C(C=C3)N4CCOCC4)OC
In a few lines: as §1

Compound in the next assay: CNC(=O)c1ccc(Nc2ncc(C(F)(F)F)c(NCc3nccnc3N(C)S(C)(=O)=O)n2)cc1 [defactinib]
The method, boiled down:
as §1

Compound in another assay: CNCc1ccc(-c2[nH]c3cc(F)cc4c3c2CCNC4=O)cc1 [rucaparib]
The method, boiled down: as §1

Compound in assay [9]: CNc1nc(-c2ccc3c(N)n[nH]c3c2)cc(N2C[C@@H](C(=O)NC3CCCCC3)CC[C@H]2C)n1
The method, boiled down:
as §1

Compound in another assay: COC(=O)N[C@@H](C)CNc1nccc(-c2cn(C(C)C)nc2-c2cc(Cl)cc(NS(C)(=O)=O)c2F)n1 [encorafenib]
The method, boiled down:
as §1

Compound in assay [10]: COC(=O)[C@H](CCSC)NC(=O)C1=C(C=C(C=C1)NC[C@H](CS)N)C2=CC=CC=C2
The method, boiled down:
as §1

UniProt Q9H4A6, sequence (Q9H4A6 whole entry, looked up): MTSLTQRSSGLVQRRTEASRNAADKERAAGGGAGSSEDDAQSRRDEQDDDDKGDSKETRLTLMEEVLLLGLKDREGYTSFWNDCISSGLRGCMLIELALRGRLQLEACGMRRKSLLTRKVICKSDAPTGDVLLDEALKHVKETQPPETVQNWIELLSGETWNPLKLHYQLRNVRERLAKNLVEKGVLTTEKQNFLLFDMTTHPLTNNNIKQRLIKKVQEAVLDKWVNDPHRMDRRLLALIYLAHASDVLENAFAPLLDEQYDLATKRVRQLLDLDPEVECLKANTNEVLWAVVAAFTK
UniProt Q9Y680, sequence (Q9Y680 whole entry, looked up): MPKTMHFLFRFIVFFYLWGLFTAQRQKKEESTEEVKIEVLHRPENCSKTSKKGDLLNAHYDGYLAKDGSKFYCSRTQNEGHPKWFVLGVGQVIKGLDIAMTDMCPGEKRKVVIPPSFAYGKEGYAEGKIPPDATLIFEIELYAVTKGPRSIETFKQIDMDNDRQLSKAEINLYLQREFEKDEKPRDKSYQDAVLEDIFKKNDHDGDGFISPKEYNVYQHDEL
UniProt Q9BUP3, sequence (Q9BUP3 whole entry, looked up): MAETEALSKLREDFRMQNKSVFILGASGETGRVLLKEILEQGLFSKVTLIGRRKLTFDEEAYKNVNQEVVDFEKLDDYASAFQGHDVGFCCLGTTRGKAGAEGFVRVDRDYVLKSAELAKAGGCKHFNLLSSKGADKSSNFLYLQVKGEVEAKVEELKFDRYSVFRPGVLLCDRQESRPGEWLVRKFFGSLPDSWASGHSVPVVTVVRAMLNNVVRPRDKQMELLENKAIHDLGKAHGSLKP
UniProt P06865, sequence (P06865 whole entry, looked up): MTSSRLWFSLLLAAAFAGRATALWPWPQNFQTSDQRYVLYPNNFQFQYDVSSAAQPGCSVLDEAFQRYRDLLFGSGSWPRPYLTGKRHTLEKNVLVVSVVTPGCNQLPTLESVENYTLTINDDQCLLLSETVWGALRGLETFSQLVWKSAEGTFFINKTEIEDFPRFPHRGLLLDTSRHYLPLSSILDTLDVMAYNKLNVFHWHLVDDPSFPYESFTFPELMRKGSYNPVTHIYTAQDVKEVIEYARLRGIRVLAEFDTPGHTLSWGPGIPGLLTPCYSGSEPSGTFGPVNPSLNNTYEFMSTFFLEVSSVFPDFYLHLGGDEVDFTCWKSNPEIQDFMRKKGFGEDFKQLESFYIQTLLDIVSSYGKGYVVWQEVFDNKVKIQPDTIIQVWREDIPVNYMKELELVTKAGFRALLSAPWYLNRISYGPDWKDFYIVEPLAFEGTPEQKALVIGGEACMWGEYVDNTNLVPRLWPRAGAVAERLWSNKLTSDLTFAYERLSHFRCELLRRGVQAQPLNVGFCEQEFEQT
UniProt Q9UJ14, sequence (Q9UJ14 whole entry, looked up): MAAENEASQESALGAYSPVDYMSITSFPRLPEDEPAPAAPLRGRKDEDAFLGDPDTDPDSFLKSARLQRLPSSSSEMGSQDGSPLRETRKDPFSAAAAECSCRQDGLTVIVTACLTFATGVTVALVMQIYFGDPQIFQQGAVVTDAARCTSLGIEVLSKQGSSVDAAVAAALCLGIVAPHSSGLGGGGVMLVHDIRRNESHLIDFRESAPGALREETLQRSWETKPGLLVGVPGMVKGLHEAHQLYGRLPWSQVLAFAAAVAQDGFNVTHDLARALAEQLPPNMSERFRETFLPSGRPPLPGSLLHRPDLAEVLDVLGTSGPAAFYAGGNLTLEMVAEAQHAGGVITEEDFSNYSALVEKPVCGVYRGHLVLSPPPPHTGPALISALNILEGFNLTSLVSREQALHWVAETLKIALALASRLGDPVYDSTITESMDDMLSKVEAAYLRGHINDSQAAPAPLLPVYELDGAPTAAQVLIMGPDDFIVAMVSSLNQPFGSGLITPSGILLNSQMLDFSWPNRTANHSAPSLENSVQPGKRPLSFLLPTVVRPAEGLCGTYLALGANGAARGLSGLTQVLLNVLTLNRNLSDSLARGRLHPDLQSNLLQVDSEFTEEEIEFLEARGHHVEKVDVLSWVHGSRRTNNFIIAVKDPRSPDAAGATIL

On to FNTA (UniProt P49354), for which the log2 fold change in assay [1] was 0.123; with volasertib, 0.362 (active); in assay [2] it was 0.006; in the assay with epoxomicin, 0.019; in assay [3], 0.032; in assay [4], -0.074. In addition, the log2 fold change in assay [5] is 0.012; with rosiglitazone it was 0.036; in assay [6], -0.03; in assay [7], 0.015; with saracatinib, 0.084; with sotrastaurin it was 0.141. For the same target, the log2 fold change with alvocidib is -0.006; in the assay with Tubastatin A, -0.068; in [8], -0.028; in the assay with defactinib, 0.019; in the assay with rucaparib, -0.243; in assay [9], -0.016. For the same target, the log2 fold change was -0.239 with encorafenib and 0.561 (active) in assay [10].
Turning to GGT7 (UniProt Q9UJ14), the log2 fold change was 0.029 in assay [1]; -0.063 with volasertib; -0.069 in [2]; 0.079 in the assay with epoxomicin; -0.013 in assay [3]; -0.124 in [4]. The log2 fold change in assay [5] was 0.081; in the assay with rosiglitazone, 0.005; in [6] it was 0.02; in [7], 0.023; with saracatinib it was 0.066; with sotrastaurin it was 0.051. Besides, the log2 fold change is -0.049 with alvocidib; 0.053 with Tubastatin A; -0.042 in assay [8]; -0.027 with defactinib; -0.038 with rucaparib; -0.091 in assay [9]. Moreover, the log2 fold change with encorafenib was 0; in [10], -0.011.
As for HTATIP2 isoform 3 (UniProt Q9BUP3), the log2 fold change was -0.029 in assay [1]; -0.168 with volasertib; 0.035 in assay [2]; 0.008 in the assay with epoxomicin; 0.02 in [3]; -0.013 in assay [4]. The log2 fold change in [5] was 0.009; with rosiglitazone, -0.025; in [6], -0.016; in [7] it was -0.148; with saracatinib it was -0.016; in the assay with sotrastaurin it was 0.023. Also, the log2 fold change in the assay with alvocidib is -0.113; with Tubastatin A it was -0.009; in assay [8], -0.001; with defactinib, -0.065; with rucaparib, 0.023; in assay [9] it was 0.022. Also, the log2 fold change with encorafenib is 0.01; in assay [10], -0.016.
Turning to FKBP7 (UniProt Q9Y680), the log2 fold change in assay [1] is 0.035; with volasertib, 0.021; in [2], 0.015; in the assay with epoxomicin, -0.04; in assay [3] it was 0.003; in [4] it was 0.026. In addition, the log2 fold change in assay [5] is -0.042; with rosiglitazone, -0.054; in assay [6] it was -0.001; in assay [7] it was 0.191; in the assay with saracatinib it was 0.073; with sotrastaurin it was 0.056. Further, the log2 fold change with alvocidib was 0; with Tubastatin A, -0.026; in assay [8], 0.008; in the assay with defactinib, -0.032; with rucaparib, 0.01; in assay [9], 0.031. In addition, the values for the log2 fold change (in the assay with encorafenib; in [10]) were 0.044 and 0.036, respectively.
For the target GOLPH3 (UniProt Q9H4A6), the log2 fold change is 0.029 in [1]; 0.008 with volasertib; 0.086 in assay [2]; 0.084 with epoxomicin; -0.016 in [3]; -0.059 in assay [4]. Further, the log2 fold change was -0.001 in [5]; 0.037 with rosiglitazone; -0.075 in [6]; 0.236 (active) in assay [7]; -0.016 in the assay with saracatinib; -0.046 in the assay with sotrastaurin. Further, the log2 fold change was -0.081 in the assay with alvocidib; 0.028 in the assay with Tubastatin A; 0.022 in assay [8]; -0.064 in the assay with defactinib; -0.064 with rucaparib; 0.013 in assay [9]. The figures for the log2 fold change (in the assay with encorafenib; in assay [10]) were 0.047 and -0.044, respectively.
For the target H2AFX (UniProt P16104), the log2 fold change was 0.002 in assay [1]; 0.214 with volasertib; -0.096 in assay [2]; -0.237 with epoxomicin; -0.01 in assay [3]; 0.279 in assay [4]. Moreover, the log2 fold change was -0.213 in assay [5]; -0.101 in the assay with rosiglitazone; 0.501 in assay [6]; 0.082 in assay [7]; -0.123 in the assay with saracatinib; 0.081 in the assay with sotrastaurin. For the same target, the log2 fold change with alvocidib was 0.249; with Tubastatin A it was 0.025; in assay [8], -0.003; in the assay with defactinib, 0.53; in the assay with rucaparib, 0.347; in assay [9] it was 0.089. The values for the log2 fold change (with encorafenib; in assay [10]) were -0.013 and 0.233, respectively.
As for HEXA (UniProt P06865), the log2 fold change in assay [1] is -0.423 (active); with volasertib, -0.479 (active); in [2], -0.028; in the assay with epoxomicin it was -0.012; in assay [3] it was 0.022; in assay [4] it was -0.002. The log2 fold change in assay [5] was -0.021; with rosiglitazone it was 0; in assay [6], -0.02; in [7], -0.63 (active); with saracatinib, 0.031; with sotrastaurin, 0.098. For the same target, the log2 fold change was 0.005 in the assay with alvocidib; -0.145 in the assay with Tubastatin A; -0.012 in [8]; -0.008 in the assay with defactinib; -0.07 with rucaparib; -0.018 in assay [9]. In addition, the log2 fold change with encorafenib was 0.003; in assay [10] it was 0.016.
